PubChem BioAssay (NCI)
This is part of a sample that, as a whole, favours compounds with a hit. Of some 83,000 tested, about 20% had one in any assay.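 The test compound was applied at a single concentration to cells in 96-well plates for 48 hours, and percent growth was recorded.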 Unmarked numbers belong to inactive results. The source made the active and inactive calls. The calls were made as follows: active = growth percent below 10; inactive = the rest.

Each compound was assayed on MDA-MB-435 melanoma (assay: NCI-60 one-dose screen, 48 h (100 = growth as untreated, 0 = no growth, -100 = all killed)). Conditions: 10 µM unless noted.

Structure (SMILES)	growth
CCc1ccc(Cc2cnc(NC(=O)c3cc(C)oc3C)s2)cc1	-21.5% (active)
CNc1nc2ncc(-c3c(C)noc3C)cc2n1Cc1ccccc1	45.7%
CCCCC1=C(Br)C(=O)c2ncccc2C1=O	105%
Cc1ccc2nc(/C=C/c3ccc(N(C)C)cc3)cc(C)c2c1	-5.17% (active)
CCN(CC)c1ccc(/C=N/NC(=O)c2ccccc2Nc2ccnc(C(F)(F)F)c2)c(O)c1	29.3%
COc1cc2ncnc(Nc3ccc(S(=O)(=O)Nc4cc(C)on4)cc3)c2cc1OCCCN1CCOCC1	106%
COc1ccc(-c2cc(-c3ccc(N(C)C)cc3)nc(NC(=O)c3cccnc3)n2)cc1	103%
CC(=O)/C(Br)=C/c1ccc(Br)o1	62.4%
N#CC1=C(N)Oc2c(ccc3cccnc23)C1c1ccccc1 (stereo not given)	-47.4% (active)
CCCS(=O)(=O)Nc1cccc(Nc2ncnc3cc(NC(=O)CCl)ccc23)c1Cl	-46.9% (active)
COC(=O)c1nc(-c2ccc(C)cc2)oc1N1CCOCC1	103%
Cc1ccc(S(=O)(=O)N(CCC(=O)O)c2ccccc2)cc1	107%
Nc1ncc(-c2ccc3ncnc(N4CCc5cc(F)c(Cl)cc54)c3c2)cc1C(F)(F)F	0.606% (active)
OC1CSSC1Cn1cnc2c(Nc3ccc(F)c(Cl)c3)ncnc21 (stereo not given)	63.8%
COc1cc2c(c(OC)c1OC)C(=O)CC(c1cccc(C(=O)Nc3ccc(Br)cc3)c1)O2 (stereo not given)	30.3%

The compounds below were run on SW-620 colon in the same assay as above. Conditions: 10 µM unless noted.

Structure (SMILES)	growth
C=C(C)[C@@H]1CC[C@]2(COC(=O)c3cccnc3)CC[C@]3(C)[C@H](CC[C@@H]4[C@@]5(C)CCCN(C(=O)c6cccnc6)C(C)(C)[C@@H]5CC[C@]43C)[C@@H]12	32.2%
C=C1C(=O)O[C@H]2[C@H]1CC/C(CNC(=O)/C=C/c1cc(OC)c(OC)c(OC)c1)=C\CC[C@@]1(C)O[C@@H]21	-21.6% (active)
O=S(=O)(c1ccc(NCSc2nc3ccccc3s2)cc1)c1ccc(NCSc2nc3ccccc3s2)cc1	100%
COc1ccc(S(=O)(=O)Oc2ccc(-c3sc4cc(OS(=O)(=O)c5ccc(OC)cc5)ccc4c3C(=O)c3ccc(OCCN4CCCCC4)cc3)cc2)cc1	108%
Nc1nc(N)c2c(n1)NC(c1cccc(Nc3ccnc4cc(C(F)(F)F)ccc34)c1)CC(c1ccc(Cl)cc1)=N2 (stereo not given)	25.6%
COC(=O)[C@H]1Cc2c([nH]c3ccccc23)[C@H](c2ccc3c(c2)OCO3)N1	102%
[2H]C([2H])([2H])Oc1c(F)cccc1/C=C/C(=O)/C=C(O)/C=C/c1cccc(F)c1OC([2H])([2H])[2H]	109%
C=C(C)[C@@H]1CCC[C@]2(C(=O)OC)CC[C@]3(C)[C@@H](CC[C@@H]4[C@@]5(C)CCCNC(C)(C)[C@@H]5CC[C@]43C)[C@@H]12	86.7%
O=C(Nc1ncc(Cc2ccccc2)s1)c1ccc2c(c1)OCCO2	35.2%
COc1ccc(-c2cc(-c3ccc(Nc4nc(Nc5ccc(Cl)cc5)nc(Nc5ccc(Cl)cc5)n4)cc3)no2)cc1	88.7%
CNC(=O)c1cc(Oc2ccc3nc(NC(=O)NC(C)C)sc3c2)ccn1	53.2%
O=C1NCCS(=O)(=O)/C1=C\C=C\c1cccc(C(F)(F)F)c1	28.3%
NCCNc1ccc([N+](=O)[O-])cc1	112%
Clc1ccc2c(NCCCn3cnc4c(N5CCCC5)nc(Cl)nc43)ccnc2c1	103%
O=C(/C=C/c1ccc(Cl)cc1)c1ccc(Nc2ccnc3cc(Cl)ccc23)cc1	60.7%
Oc1c(Cl)cc(Cl)c2ccc(CN3CCNCC3)nc12	26.6%
O=C1c2ccccc2C(=O)c2cc(Cn3c[n+](Cc4ccc5ccccc5c4)c4ccccc43)ccc21	64.4%
CC(C)(C#N)c1cc(C(=O)Nc2cc(Nc3ncccc3-c3ncnc4nc[nH]c34)ccc2F)cc(C(F)(F)F)c1	37.5%
CC(C)n1cc(C2=C(c3cccc4ccccc34)C(=O)NC2=O)c2cc(Br)ccc21	46.7%
O=CN1N=C(c2cccc(Nc3ccncc3)c2)CC1c1ccc2c(c1)OCO2 (stereo not given)	102%

Structure (SMILES)	growth
CC(=O)Cc1nsc(NC(=O)c2cc(-c3cc(Cl)ccc3Cl)oc2C)n1	107%
O=C(O)COc1ccc(F)cc1	112%
CC(Cc1cccc2ccccc12)C(N)=O (stereo not given)	108%
NC(=N\N=C/c1ccc(Cl)cc1Cl)/C(N)=N\N=C/c1ccc(Cl)cc1Cl	63.4%
CCOC(=O)CC1C(CNC(=O)NC)OC(n2cnc3c(NC(=O)Nc4ccccc4)ncnc32)C1O[Si](C)(C)C(C)(C)C (stereo not given)	71.2%
CCc1ccc(Cc2cnc(NC(=O)c3cc(C)oc3C)s2)cc1	18.3%
CNc1nc2ncc(-c3c(C)noc3C)cc2n1Cc1ccccc1	71.8%
CCCCC1=C(Br)C(=O)c2ncccc2C1=O	60.2%
Cc1ccc2nc(/C=C/c3ccc(N(C)C)cc3)cc(C)c2c1	10.9%
CCN(CC)c1ccc(/C=N/NC(=O)c2ccccc2Nc2ccnc(C(F)(F)F)c2)c(O)c1	37.3%
COc1cc2ncnc(Nc3ccc(S(=O)(=O)Nc4cc(C)on4)cc3)c2cc1OCCCN1CCOCC1	106%
COc1ccc(-c2cc(-c3ccc(N(C)C)cc3)nc(NC(=O)c3cccnc3)n2)cc1	101%
CC(=O)/C(Br)=C/c1ccc(Br)o1	15.4%
N#CC1=C(N)Oc2c(ccc3cccnc23)C1c1ccccc1 (stereo not given)	29%
CCCS(=O)(=O)Nc1cccc(Nc2ncnc3cc(NC(=O)CCl)ccc23)c1Cl	-33.6% (active)
COC(=O)c1nc(-c2ccc(C)cc2)oc1N1CCOCC1	99.7%
Cc1ccc(S(=O)(=O)N(CCC(=O)O)c2ccccc2)cc1	104%
Nc1ncc(-c2ccc3ncnc(N4CCc5cc(F)c(Cl)cc54)c3c2)cc1C(F)(F)F	38.2%
OC1CSSC1Cn1cnc2c(Nc3ccc(F)c(Cl)c3)ncnc21 (stereo not given)	104%
COc1cc2c(c(OC)c1OC)C(=O)CC(c1cccc(C(=O)Nc3ccc(Br)cc3)c1)O2 (stereo not given)	85.8%
